Assay results from PubChem BioAssay (NCI).
About 79,000 compounds went through this panel and 15% of them were active in at least one assay; those are over-represented in the sample as a whole. A number with no mark means an inactive call. Cut-off read from the data, not from the text of the source: active = growth inhibition above about 70%; inactive = the rest.

Experiment: NCI Yeast Anticancer Drug Screen. Data for the CLN2oe strain (AID 163);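 note: 0% = growth of vehicle-only control cultures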
Settings: S. cerevisiae CLN2oe strain, at 1.2 µM, stronger effect = higher value
Summary of the method: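 Growth of a genetically modified yeast strain is measured after compound exposure and compared with cultures given vehicle alone.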

With `S=C(S)NN1CCOCC1` as the compound, how does the growth inhibition read?
Its growth inhibition is 57%.

Which growth inhibition does the source give for `COc1cc2c3c(cccc3c1)C(=O)N(CCN(C)C)C2=O` here?
The growth inhibition was -5%.

With `COC(=O)C1=C(C)NC(C)=C(C(=O)OCCCN2CCC(c3ccccc3)(c3ccccc3)CC2)C1c1cccc([N+](=O)[O-])c1` (stereo not given) as the compound, how does the growth inhibition read?
Its growth inhibition is -3%.

With `c1ccc2c(c1)Oc1cccc3cccc-2c13` as the compound, how does the growth inhibition read?
The growth inhibition was 18%.

With `CN(C)CCOc1ccc2c(c1)C/C(=C/c1ncc([N+](=O)[O-])n1C)C2=O` as the compound, how does the growth inhibition read?
The growth inhibition was 26%.

For `Cc1ccc(CCC2=CCCc3c2ccc2ccccc32)cc1`, which growth inhibition is on record?
Its growth inhibition is -5%.

With `CNC(=O)OCc1c(COC(=O)NC)c(-c2ccc(Cl)c(Cl)c2)n2c1CCC2` as the compound, how does the growth inhibition read?
Its growth inhibition is -4%.

With `Clc1ccccc1C1OC1c1ccccc1Cl` (stereo not given) as the compound, how does the growth inhibition read?
The growth inhibition was -3%.

For `O=[N+]([O-])c1cc(CCl)ccc1CCl`, which growth inhibition is on record?
Its growth inhibition is 10%.

With `O=C1C=CC(=O)c2c(O)c(Nc3ccc(OC(F)(F)F)cc3)c(Cl)c(O)c21` as the compound, how does the growth inhibition read?
The growth inhibition was -8%.

For `S=c1[nH]nc(Nc2ccc(Cl)cc2)s1`, which growth inhibition is on record?
The growth inhibition was -7%.

For `Cn1ccnc1Oc1ccc(Cl)cc1`, which growth inhibition is on record?
The growth inhibition was -8%.

Which growth inhibition does the source give for `BrCc1cccc2ccc3cccc(CBr)c3c12` here?
Its growth inhibition is -2%.

With `O=C1c2ccccc2-c2nc3ccccc3nc21` as the compound, how does the growth inhibition read?
Its growth inhibition is -38%.

For `CCCCCCCCCCCCCCCCCCNC`, which growth inhibition is on record?
The growth inhibition was 13%.

Which growth inhibition does the source give for `Oc1ccc(NCn2c(=S)sc3ccccc32)cc1` here?
Its growth inhibition is -16%.

Which growth inhibition does the source give for `O=C1C2CC[C@@H]3C(=O)C(Cl)(Cl)[C@@H]3CCC2C1(Cl)Cl` (stereo not given in full) here?
The growth inhibition was 3%.

Which growth inhibition does the source give for `CC[n+]1ccc2c(C)c3[nH]c4ccc(O)cc4c3c(C)c2c1` here?
Its growth inhibition is 5%.

With `Cc1ccc(-n2cc(-c3ccc(Cl)cc3)c(C#N)c2N)cc1` as the compound, how does the growth inhibition read?
The growth inhibition was -6%.

For `CC(=O)[O][Bi]([c]1ccccc1)[c]1ccccc1`, which growth inhibition is on record?
Its growth inhibition is 22%.

With `CC1=C(SCCO)C(=O)c2ccccc2C1=O` as the compound, how does the growth inhibition read?
The growth inhibition was 0%.

For `C/C(=N\O)C1CC2C=C(C#N)C1N(Cc1ccccc1)C2` (stereo not given), which growth inhibition is on record?
Its growth inhibition is -5%.

For `CC(Br)C(=O)c1ccc2cc(Br)c3ccccc3c2c1` (stereo not given), which growth inhibition is on record?
The growth inhibition was -4%.

For `Nc1nc(-c2cccnc2)cc(-c2cc(-c3cccnc3)nc(N)n2)n1`, which growth inhibition is on record?
Its growth inhibition is -2%.

With `CC(C)=CC(=O)O[C@@H]1CC(C)(C)CC2C3=CCC4[C@]56CC[C@](O)(OC5)C(C)(C)C6CC[C@@]4(C)C3(C)CC[C@]21C(=O)O` (stereo not given in full) as the compound, how does the growth inhibition read?
The growth inhibition was -5%.

With `CCC(C)COC(=O)c1ccc(N=Cc2ccc(C=Nc3ccc(C(=O)OCC(C)CC)cc3)cc2)cc1` (stereo not given) as the compound, how does the growth inhibition read?
Its growth inhibition is 0%.

Which growth inhibition does the source give for `Oc1cccc2c(Cl)ccnc12` here?
The growth inhibition was 52%.

Which growth inhibition does the source give for `O=C(O)c1cccc(-c2c3ccc(=O)cc-3oc3cc(O)ccc23)c1` here?
The growth inhibition was 11%.

For `CN(CCc1ccccn1)c1ccc2c(c1)Cc1ccccc1-2`, which growth inhibition is on record?
The growth inhibition was -5%.

For `Cc1cc(S(=O)(=O)/N=C(/NN)NNc2cccc(C(F)(F)F)n2)c(S)cc1Cl`, which growth inhibition is on record?
The growth inhibition was 3%.

Which growth inhibition does the source give for `O=C1C2C(C(=O)N1c1ccc(OCc3ccccc3)cc1)C1c3ccccc3C2C2CCCCN21` (stereo not given) here?
Its growth inhibition is -5%.

With `Nc1ccccc1CC(O)C(=O)O` (stereo not given) as the compound, how does the growth inhibition read?
Its growth inhibition is 5%.

For `O=C(O)C1CCCCC1c1c2ccc(=O)c(O)c-2oc2c(O)c(O)ccc12` (stereo not given), which growth inhibition is on record?
Its growth inhibition is 15%.

Which growth inhibition does the source give for `Cc1ccc2ccc(O)cc2c1` here?
The growth inhibition was -10%.

With `O=C1C(=O)c2ccccc2C=C1[N+](=O)[O-]` as the compound, how does the growth inhibition read?
Its growth inhibition is 2%.

Which growth inhibition does the source give for `COC(=O)c1ccc(NCC2=CC(=O)C=CC2=O)cc1O` here?
Its growth inhibition is 8%.

With `C(CCSC1=NCCN1)CSC1=NCCN1` (tested in a mixture with another compound) as the compound, how does the growth inhibition read?
The growth inhibition was -5%.

Which growth inhibition does the source give for `N#Cc1c(N)[nH]c2ccc(Sc3ccccc3)cc12` here?
The growth inhibition was -6%.

Which growth inhibition does the source give for `CCNc1nnc(CSc2nc(-c3ccccc3)c(-c3ccccc3)[nH]2)s1` here?
Its growth inhibition is 5%.

With `CC[C@@]1(O)C(=O)OCc2c1cc1n(c2=O)Cc2cc3c(N)cccc3nc2-1` as the compound, how does the growth inhibition read?
Its growth inhibition is 25%.
